Results filed as inconclusive are left out. Calls of active or inactive are those of the source. Unless noted, calls come from the whole dose curve.
Columns and labels:
[1] = Cell Viability - BJ (AID 421); details: BJ fibroblast viability, qHTS;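 note: potency is the fitted concentration of half-maximal effect; cells exposed to compound for 40 hours at 37 °C before readout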
In short: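 Cytotoxicity as drop in intracellular ATP (CellTiter-Glo, 20 min RT) after 40 hr compound exposure of BJ fibroblasts at 37 °C. Titrations scaled between DMSO and 100 uM tamoxifen, Hill-fitted for AC50.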

[2] = Cell Viability - Jurkat (AID 426;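 active = dose-dependent loss of cell ATP signal giving a full or clear fitted curve, ranked by lower potency value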;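 note: potency is the fitted concentration of half-maximal effect; cells exposed to compound for 40 hours at 37 °C before ATP read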); details: qHTS
In short: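 Luminescent ATP read-out (CellTiter-Glo, 20 min at room temperature) after 40 hr compound exposure at 37 °C of Jurkat E6-1 cells, 5000/well. Decreased ATP taken as cytotoxicity; AC50 from standard Hill equation.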

[3] = Cell Viability - Hek293 (AID 427;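 active = compounds whose dose-response curve shows a full or clear partial loss of cell viability, called from curve shape rather than a numeric limit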;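 note: potency is the fitted concentration of half-maximal effect; cells exposed to compound for 40 hours at 37 °C before reading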); details: qHTS
In short: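 Luminescent ATP content (CellTiter-Glo, 20 min at room temperature) was measured after a 40 hr, 37 °C compound exposure of HEK293 cells. AC50 values came from Hill-equation fits of qHTS concentration-response data normalized to DMSO and 100 uM tamoxifen.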

[4] = Cell Viability - HepG2 (AID 433); details: qHTS;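 note: potency is the fitted concentration of half-maximal effect; cells exposed to compound for 40 hours; potency for ATP loss meaning cytotoxicity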
In short: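 Cytotoxicity read as ATP loss (CellTiter-Glo luminescence) after 40 hr compound exposure of HepG2, 1500 cells/well, 37 °C. AC50 by Hill equation; 0% set by DMSO, 100% inhibition by 100 uM tamoxifen.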

[5] = Cell Viability - MRC5 (AID 434); details: MRC5 lung fibroblast viability, qHTS;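 note: potency is the fitted concentration of half-maximal effect; cells exposed to compound for 40 hours at 37 °C; potency reflects cytotoxicity seen as loss of intracellular ATP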
In short: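 AC50 values come from Hill-equation fits of intracellular ATP loss, measured by CellTiter-Glo luminescence. Normal lung fibroblasts (MRC5) had 40 hr compound treatment at 37 C, normalized between DMSO and 100 uM tamoxifen.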

[6] = Cell Viability - SK-N-SH (AID 435); details: SK-N-SH neuroblastoma cell viability qHTS; note: potency is the fitted concentration of half-maximal effect
In short: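 qHTS cytotoxicity: CellTiter-Glo ATP luminescence after 40 h compound exposure of human neuroblastoma SK-N-SH cells at 37 °C. AC50 derived by Hill-equation fitting, with DMSO as basal and 100 uM tamoxifen as full inhibition.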

[7] = AP1 Signaling Pathway (AID 357; active = well fitted curve in either direction with a large enough effect, not every such curve was filed as active;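 note: ME-180 reporter cells stimulated with EGF at its EC50 level; % is set by controls: 0 for no effect and ±100 for the full control effect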); details: ME-180 AP-1-bla reporter, EGF-induced, beta-lactamase ratio, 5 h; series mostly up to 17.2 µM
In short: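 In this screen, ME-180 cells in Opti-MEM with 0.5% dialyzed FBS received EC50 EGF and compound titrations for 5 h. AP-1 reporter beta-lactamase was detected via CCF4 ratio, giving AC50 for positive and negative modulators.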

[8] = molecular target: Cytochrome P450 1A2 (Homo sapiens) (UniProt P05177); assay: p450-cyp1a2 (AID 410); details: recombinant CYP1A2, luciferin-ME demethylation, luminescence; series mostly up to 57 µM;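 note: -100% = full effect of reference inhibitor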
In short: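 20nM CYP1A2, 100uM Luciferin-ME (=Km), 100mM KPO4; cpd 10 min RT; +NADPH regen, 60 min RT; stop/detect 20 min; luminescence. Normalized to furafylline 57 uM = full inhibition.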

[9] = NFAT Signaling Pathway (AID 444; active = well fitted curve in either direction with a large enough effect, not every such curve was filed as active;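 note: carbachol stimulus at about its EC50 of 1 µM final; % is set by controls: 0 for no effect and ±100 for the full control effect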); details: Jurkat NFAT-bla M1, carbachol, beta-lactamase ratio, 5 h
In short: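 Read-out: CCF4 FRET ratio (460 nm/530 nm) after 1 h RT dye loading, used for %activity and AC50 from titration series. Cells: Jurkat NFAT-β-lactamase/M1 line, treated with compound plus 1 uM carbachol for 5 h, 37 °C.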

[10] = Stat Signaling Pathway (AID 446; active = well fitted curve in either direction with a large enough effect, not every such curve was filed as active;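 note: ME-180 cervical cancer cells given 40 pM IL-6 alongside compound; SIE-controlled beta-lactamase reporter measured as 460/530 nm FRET emission ratio; % is set by controls: 0 for no effect and ±100 for the full control effect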); details: ME-180 (cervical carcinoma) SIE beta-lactamase reporter, IL-6 stimulated, 5 h; series mostly up to 17.2 µM
In short: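 FRET read-out (405 nm excitation, 460/530 nm emission) of a beta-lactamase reporter under a STAT-inducible element in ME-180 cervical carcinoma cells. Cells with compound receive 40 pM IL-6 for 5 h. Values are normalised to AC90 stimulation and AC90 JAK-inhibitor controls.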

Cytochrome P450 1A2 (Homo sapiens), sequence (P05177 whole entry, looked up): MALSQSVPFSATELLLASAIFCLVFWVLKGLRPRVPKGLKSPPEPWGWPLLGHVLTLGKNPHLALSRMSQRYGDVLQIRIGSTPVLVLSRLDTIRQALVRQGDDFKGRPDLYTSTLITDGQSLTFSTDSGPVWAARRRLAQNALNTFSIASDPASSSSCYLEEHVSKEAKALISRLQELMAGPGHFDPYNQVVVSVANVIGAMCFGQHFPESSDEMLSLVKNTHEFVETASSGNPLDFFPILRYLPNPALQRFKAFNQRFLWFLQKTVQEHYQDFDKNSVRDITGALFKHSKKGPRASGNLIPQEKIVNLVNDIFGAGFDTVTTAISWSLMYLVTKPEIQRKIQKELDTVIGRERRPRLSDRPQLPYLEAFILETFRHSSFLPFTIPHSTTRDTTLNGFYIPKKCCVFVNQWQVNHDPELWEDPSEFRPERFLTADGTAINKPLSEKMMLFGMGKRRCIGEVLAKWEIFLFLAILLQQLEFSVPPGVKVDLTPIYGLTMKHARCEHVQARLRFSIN

Nc1ccccc1C(=O)O
inactive: Potency [1] > 92 µM | Potency [2] > 92 µM | Potency [3] > 92 µM | Potency [4] > 92 µM | Potency [5] > 92 µM | Potency [6] > 92 µM

CCC1(CC)C(=O)C=CNC1=O
inactive: outcome [7] | Potency [8] | activity change, negative = inhibition ([9]; at 17.2 µM (top of the series)) -4.7% | outcome [10]

O=c1[nH]oc2c1CCNC2
inactive: outcome [7] | Potency [8] | activity change, negative = inhibition ([9]; at 17.2 µM (top of the series)) -9.07% | activity change, negative = inhibition ([9]; at 38 µM (top of the series)) 9.6% | outcome [10]

CC(C)N(CCC(C(N)=O)(c1ccccc1)c1ccccn1)C(C)C (stereo not drawn)
inactive: outcome [7] | outcome [10]

Nc1ccccc1
inactive: Potency [1] > 92 µM | Potency [2] > 92 µM | Potency [3] > 92 µM | Potency [4] > 92 µM | Potency [5] > 92 µM | Potency [6] > 92 µM

[N-]=[N+]=CC(=O)OC[C@H](N)C(=O)O
inactive: outcome [7] | activity change, negative = inhibition ([9]; at 17.2 µM (top of the series)) -1.72% | outcome [10]

COc1ccc2c(c1)C13CCCC[C@@H]1C(C2)N(C)CC3 (stereo partly drawn)
inactive: outcome [7] | activity change, negative = inhibition ([9]; at 17.2 µM (top of the series)) -1.88% | outcome [10]

COc1cc(OC)c(OC)cc1C=O
inactive: Potency [1] > 92 µM | Potency [2] > 92 µM | Potency [3] > 92 µM | Potency [4] > 92 µM | Potency [5] > 92 µM | Potency [6] > 92 µM

CN1C[C@H](C(=O)N[C@]2(C)O[C@@]3(O)[C@@H]4CCCN4C(=O)[C@H](Cc4ccccc4)N3C2=O)C=C2c3cccc4[nH]cc(c34)C[C@H]21
active: Potency [2] 56.2 µM
inactive: Potency [1] > 92 µM | Potency [4] > 92 µM | Potency [5] > 92 µM | Potency [6] > 92 µM

C[C@]12CCC(=O)C=C1CC[C@@H]1[C@@H]2CC[C@]2(C)C(=O)CC[C@@H]12
active: Potency [3] 36.7 µM
inactive: outcome [7] | Potency [1] > 92 µM | Potency [2] > 92 µM | Potency [4] > 92 µM | Potency [5] > 92 µM | Potency [6] > 92 µM | activity change, negative = inhibition ([9]; at 17.2 µM (top of the series)) 7.44% | outcome [10]

CNC(C)(C)Cc1ccccc1
inactive: outcome [7] | Potency [8] | activity change, negative = inhibition ([9]; at 17.2 µM (top of the series)) -3.4% | outcome [10]

C#C[C@]1(O)CC[C@H]2[C@@H]3CCC4=CC(=O)CC[C@]4(C)[C@H]3CC[C@@]21C
inactive: outcome [7] | activity change, negative = inhibition ([9]; at 17.2 µM (top of the series)) 2.09% | outcome [10]

CCCC(C)(COC(N)=O)COC(N)=O
inactive: Potency [1] > 92 µM | Potency [2] > 92 µM | Potency [3] > 92 µM | Potency [4] > 92 µM | Potency [5] > 92 µM | Potency [6] > 92 µM

CCOC(=O)CC(SP(=S)(OC)OC)C(=O)OCC (stereo not drawn)
inactive: Potency [1] > 92 µM | Potency [2] > 92 µM | Potency [3] > 92 µM | Potency [4] > 92 µM | Potency [5] > 92 µM

CC(C)c1cccc(C(C)C)c1O
inactive: outcome [7] | Potency [1] > 92 µM | Potency [2] > 92 µM | Potency [3] > 92 µM | Potency [4] > 92 µM | Potency [5] > 92 µM | Potency [6] > 92 µM | activity change, negative = inhibition ([9]; at 17.2 µM (top of the series)) -3.69% | activity change, negative = inhibition ([9]; at 38 µM (top of the series)) 7.25% | outcome [10]

CCC(C)(C)c1ccc(O)cc1
inactive: Potency [1] > 92 µM | Potency [2] > 92 µM | Potency [3] > 92 µM | Potency [4] > 92 µM | Potency [5] > 92 µM | Potency [6] > 92 µM
